Values without a mark were called inactive.
Compound: C#CCNC(=O)CCSSCCC(=O)NCCc1ccc(C=O)c(C=O)c1
Test: lysine labeling ratio R10:1 (500 µM / 50 µM probe), SILAC-ABPP in living cells; higher = lower intrinsic lysine reactivity toward the probe, active = 2 or less
Conditions: HeLa; probe concentrations 500 vs 50 µM
In short: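 For each lysine, R is the median over forward and reverse replicates of the filtered median MS1 peptide ratio of high probe to low probe. The probe, an alkyne-tagged, disulfide-linked lysine probe, was given at 500 µM or 50 µM to living SILAC light and heavy HeLa cells in PBS at room temperature, with label swaps. Values are capped at 20.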

Chain of UniProt O14786 (O14786 whole entry): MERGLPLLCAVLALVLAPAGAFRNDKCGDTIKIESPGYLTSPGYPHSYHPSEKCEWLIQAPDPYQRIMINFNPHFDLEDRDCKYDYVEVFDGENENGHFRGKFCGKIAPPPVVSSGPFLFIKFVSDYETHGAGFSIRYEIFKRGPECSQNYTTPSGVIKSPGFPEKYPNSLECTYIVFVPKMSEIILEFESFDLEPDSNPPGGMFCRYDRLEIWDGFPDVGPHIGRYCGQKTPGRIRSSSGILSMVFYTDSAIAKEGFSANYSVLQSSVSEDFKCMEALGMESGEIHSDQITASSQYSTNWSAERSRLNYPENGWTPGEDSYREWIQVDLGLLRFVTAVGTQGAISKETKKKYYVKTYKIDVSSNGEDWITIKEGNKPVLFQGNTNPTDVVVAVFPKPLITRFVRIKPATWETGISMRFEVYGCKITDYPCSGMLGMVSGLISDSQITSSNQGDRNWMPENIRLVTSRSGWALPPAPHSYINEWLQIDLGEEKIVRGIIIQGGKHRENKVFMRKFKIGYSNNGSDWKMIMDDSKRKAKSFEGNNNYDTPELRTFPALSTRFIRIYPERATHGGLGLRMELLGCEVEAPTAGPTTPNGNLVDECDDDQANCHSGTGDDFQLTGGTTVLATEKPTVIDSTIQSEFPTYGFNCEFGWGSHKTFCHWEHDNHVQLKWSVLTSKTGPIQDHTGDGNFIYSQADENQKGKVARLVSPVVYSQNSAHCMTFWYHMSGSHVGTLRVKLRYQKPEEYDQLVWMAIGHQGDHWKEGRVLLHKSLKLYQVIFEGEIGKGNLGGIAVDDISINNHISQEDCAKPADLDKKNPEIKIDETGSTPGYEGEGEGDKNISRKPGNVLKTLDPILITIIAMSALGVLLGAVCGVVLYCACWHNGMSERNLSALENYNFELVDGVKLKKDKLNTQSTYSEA
Chain of UniProt Q9P2B2 (Q9P2B2 whole entry): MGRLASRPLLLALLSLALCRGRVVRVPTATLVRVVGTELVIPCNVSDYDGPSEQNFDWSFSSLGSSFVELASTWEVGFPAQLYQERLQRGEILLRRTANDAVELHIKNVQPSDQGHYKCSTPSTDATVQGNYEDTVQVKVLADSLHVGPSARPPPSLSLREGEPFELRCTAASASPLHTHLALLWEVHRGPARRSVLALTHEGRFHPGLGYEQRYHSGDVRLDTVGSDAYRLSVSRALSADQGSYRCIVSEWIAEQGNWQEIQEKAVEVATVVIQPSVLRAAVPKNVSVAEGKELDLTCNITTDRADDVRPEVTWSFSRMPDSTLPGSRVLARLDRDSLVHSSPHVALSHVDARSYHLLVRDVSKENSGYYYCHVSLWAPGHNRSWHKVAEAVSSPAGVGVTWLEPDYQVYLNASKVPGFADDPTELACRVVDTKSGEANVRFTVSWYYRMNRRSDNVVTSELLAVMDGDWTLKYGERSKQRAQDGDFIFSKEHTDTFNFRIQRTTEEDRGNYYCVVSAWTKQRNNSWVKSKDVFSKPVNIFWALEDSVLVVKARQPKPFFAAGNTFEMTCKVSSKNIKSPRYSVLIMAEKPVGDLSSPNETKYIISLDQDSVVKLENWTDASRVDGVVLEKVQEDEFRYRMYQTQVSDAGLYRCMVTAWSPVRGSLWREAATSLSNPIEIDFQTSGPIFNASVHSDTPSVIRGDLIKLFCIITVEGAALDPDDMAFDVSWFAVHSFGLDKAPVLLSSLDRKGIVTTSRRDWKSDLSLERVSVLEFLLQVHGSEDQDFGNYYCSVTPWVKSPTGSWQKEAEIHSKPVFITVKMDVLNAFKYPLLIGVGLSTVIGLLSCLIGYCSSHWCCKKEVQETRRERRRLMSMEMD
Chain of UniProt P30533 (P30533 whole entry): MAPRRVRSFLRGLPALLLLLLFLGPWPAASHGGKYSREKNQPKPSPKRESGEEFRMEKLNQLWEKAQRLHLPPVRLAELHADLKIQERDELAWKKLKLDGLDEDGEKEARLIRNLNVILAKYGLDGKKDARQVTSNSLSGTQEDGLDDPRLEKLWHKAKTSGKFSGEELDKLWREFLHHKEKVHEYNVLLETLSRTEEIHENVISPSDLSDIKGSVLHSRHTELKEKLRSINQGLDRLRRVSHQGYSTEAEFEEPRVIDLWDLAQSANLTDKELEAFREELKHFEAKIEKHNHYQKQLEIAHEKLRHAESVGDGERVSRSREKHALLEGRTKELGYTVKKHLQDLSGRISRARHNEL
Chain of UniProt P08240 (P08240 whole entry): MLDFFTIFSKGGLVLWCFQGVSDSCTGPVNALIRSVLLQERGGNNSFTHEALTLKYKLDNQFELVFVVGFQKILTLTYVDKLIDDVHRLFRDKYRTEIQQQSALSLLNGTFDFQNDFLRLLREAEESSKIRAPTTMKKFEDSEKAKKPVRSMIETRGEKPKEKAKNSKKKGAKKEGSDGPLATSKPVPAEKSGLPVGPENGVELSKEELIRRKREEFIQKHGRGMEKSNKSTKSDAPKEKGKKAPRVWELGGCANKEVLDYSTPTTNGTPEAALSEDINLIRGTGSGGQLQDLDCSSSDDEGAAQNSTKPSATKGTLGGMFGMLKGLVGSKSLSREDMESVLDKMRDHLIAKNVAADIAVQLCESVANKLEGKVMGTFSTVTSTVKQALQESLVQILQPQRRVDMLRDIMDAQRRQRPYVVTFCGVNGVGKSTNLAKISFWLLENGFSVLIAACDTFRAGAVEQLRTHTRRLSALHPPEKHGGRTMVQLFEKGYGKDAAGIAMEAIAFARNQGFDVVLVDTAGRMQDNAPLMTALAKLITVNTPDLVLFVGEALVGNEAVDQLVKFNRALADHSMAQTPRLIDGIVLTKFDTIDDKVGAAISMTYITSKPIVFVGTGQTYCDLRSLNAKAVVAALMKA
Chain of UniProt Q12913 (Q12913 whole entry): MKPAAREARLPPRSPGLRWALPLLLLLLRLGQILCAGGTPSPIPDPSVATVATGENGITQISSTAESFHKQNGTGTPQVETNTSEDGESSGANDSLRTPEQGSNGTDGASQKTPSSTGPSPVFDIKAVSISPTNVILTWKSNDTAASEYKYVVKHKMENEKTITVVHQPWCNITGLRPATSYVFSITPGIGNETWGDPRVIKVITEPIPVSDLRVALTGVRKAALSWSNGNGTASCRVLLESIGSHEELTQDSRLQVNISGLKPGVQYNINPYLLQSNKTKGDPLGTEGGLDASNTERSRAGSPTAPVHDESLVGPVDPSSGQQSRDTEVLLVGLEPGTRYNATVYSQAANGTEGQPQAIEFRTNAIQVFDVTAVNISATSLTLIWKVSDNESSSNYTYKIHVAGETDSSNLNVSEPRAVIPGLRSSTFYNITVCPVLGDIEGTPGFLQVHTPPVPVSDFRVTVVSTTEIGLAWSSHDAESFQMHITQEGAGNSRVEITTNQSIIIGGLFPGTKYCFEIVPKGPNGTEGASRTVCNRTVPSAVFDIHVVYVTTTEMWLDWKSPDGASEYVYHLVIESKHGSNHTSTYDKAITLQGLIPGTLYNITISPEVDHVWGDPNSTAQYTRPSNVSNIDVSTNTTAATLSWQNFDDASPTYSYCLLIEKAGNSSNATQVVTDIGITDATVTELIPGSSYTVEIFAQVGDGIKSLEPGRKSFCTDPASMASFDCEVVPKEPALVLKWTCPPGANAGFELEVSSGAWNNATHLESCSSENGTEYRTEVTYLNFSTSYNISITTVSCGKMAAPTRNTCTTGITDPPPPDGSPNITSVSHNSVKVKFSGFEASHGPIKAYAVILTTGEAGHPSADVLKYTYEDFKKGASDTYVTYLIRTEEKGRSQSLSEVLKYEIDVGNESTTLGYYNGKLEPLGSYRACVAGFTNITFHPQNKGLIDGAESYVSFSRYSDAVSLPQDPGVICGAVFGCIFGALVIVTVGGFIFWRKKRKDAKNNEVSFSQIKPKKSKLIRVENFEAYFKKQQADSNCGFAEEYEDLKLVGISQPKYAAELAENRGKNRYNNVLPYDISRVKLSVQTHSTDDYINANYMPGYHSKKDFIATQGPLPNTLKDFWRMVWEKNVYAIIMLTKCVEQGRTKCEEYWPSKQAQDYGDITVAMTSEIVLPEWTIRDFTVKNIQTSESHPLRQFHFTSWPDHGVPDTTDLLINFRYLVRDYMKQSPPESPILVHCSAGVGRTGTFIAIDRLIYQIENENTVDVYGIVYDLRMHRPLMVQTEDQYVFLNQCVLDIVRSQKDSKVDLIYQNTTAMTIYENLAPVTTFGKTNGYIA
Chain of UniProt O43854 (O43854 whole entry): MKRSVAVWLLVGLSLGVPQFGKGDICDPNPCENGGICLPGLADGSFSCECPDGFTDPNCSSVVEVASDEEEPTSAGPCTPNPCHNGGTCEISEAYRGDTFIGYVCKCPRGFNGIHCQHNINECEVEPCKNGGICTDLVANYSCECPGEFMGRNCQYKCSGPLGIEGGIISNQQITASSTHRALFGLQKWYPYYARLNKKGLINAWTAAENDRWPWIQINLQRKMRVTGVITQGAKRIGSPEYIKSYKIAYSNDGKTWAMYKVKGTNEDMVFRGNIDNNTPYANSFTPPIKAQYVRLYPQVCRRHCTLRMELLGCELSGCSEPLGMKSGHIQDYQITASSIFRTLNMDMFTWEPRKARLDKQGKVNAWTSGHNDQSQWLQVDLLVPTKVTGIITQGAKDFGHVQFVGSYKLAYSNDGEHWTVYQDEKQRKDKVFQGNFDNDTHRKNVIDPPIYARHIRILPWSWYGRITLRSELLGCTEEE
Chain of UniProt P27701 (P27701 whole entry): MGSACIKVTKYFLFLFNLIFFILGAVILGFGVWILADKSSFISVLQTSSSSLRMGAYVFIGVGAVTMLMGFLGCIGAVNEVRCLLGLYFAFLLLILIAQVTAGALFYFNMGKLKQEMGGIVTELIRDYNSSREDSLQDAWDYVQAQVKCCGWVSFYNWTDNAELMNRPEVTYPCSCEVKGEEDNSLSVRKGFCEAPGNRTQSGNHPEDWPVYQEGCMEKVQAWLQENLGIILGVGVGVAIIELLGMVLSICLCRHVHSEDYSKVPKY
Chain of UniProt P60903 (P60903 whole entry): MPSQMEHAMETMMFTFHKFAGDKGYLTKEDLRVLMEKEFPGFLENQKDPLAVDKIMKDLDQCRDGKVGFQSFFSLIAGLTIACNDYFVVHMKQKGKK

| Target | lysine labeling ratio R10:1 |
| --- | --- |
| SEMA3C (lysine site: K106) (UniProt Q99985) | 0.653 (active) |
| UniProt P08240 (lysine site: K220) | 2.1 |
| HNRNPU (lysine site: K31) (UniProt Q00839) | 1.72 (active) |
| SDCBP (lysine site: K109) (UniProt O00560) | 5.45 |
| CD82 (lysine site: K114) (UniProt P27701) | 0.977 (active) |
| UniProt P21589 (lysine site: K67) | 2.8 |
| EZR (lysine site: K64) (UniProt P15311) | 0.907 (active) |
| S100A10 (lysine site: K57) (UniProt P60903) | 2.66 |
| LRPAP1 (lysine site: K65) (UniProt P30533) | 4.18 |
| PTGFRN (lysine site: K522) (UniProt Q9P2B2) | 2.13 |
| TGFBR3 (lysine site: K686) (UniProt Q03167) | 1.81 (active) |
| EDIL3 (lysine site: K429) (UniProt O43854) | 1.21 (active) |
| ASPH (lysine site: K609) (UniProt Q12797) | 1.47 (active) |
| CACYBP (lysine site: K223) (UniProt Q9HB71) | 1.74 (active) |
| NRP1 (lysine site: K407) (UniProt O14786) | 3.76 |
| EPHB4 (lysine site: K267) (UniProt P54760) | 3.27 |
| RPL35A (lysine site: K73) (UniProt P18077) | 3.82 |
| PTPRJ (lysine site: K281) (UniProt Q12913) | 0.907 (active) |

Source: the supplement of paper PMC11001985
